Assay results taken from paper PMC4336329 (PLoS ONE, 2015).
In all, about 310,000 compounds went through this assay and about 2,200 (0.71%) showed an effect of 50% or more. The effect is printed as a negative number. Only a selection was taken, and strong results are over-represented in it overall.

These molecules were tested against human ether-à-go-go-related gene (hERG) potassium channel (human, UniProt Q12809) (assay: primary screen, population patch clamp on CHO cells stably expressing hERG; higher = less effect of the substance).
Chain of human ether-à-go-go-related gene (hERG) potassium channel (Q12809 whole entry, looked up): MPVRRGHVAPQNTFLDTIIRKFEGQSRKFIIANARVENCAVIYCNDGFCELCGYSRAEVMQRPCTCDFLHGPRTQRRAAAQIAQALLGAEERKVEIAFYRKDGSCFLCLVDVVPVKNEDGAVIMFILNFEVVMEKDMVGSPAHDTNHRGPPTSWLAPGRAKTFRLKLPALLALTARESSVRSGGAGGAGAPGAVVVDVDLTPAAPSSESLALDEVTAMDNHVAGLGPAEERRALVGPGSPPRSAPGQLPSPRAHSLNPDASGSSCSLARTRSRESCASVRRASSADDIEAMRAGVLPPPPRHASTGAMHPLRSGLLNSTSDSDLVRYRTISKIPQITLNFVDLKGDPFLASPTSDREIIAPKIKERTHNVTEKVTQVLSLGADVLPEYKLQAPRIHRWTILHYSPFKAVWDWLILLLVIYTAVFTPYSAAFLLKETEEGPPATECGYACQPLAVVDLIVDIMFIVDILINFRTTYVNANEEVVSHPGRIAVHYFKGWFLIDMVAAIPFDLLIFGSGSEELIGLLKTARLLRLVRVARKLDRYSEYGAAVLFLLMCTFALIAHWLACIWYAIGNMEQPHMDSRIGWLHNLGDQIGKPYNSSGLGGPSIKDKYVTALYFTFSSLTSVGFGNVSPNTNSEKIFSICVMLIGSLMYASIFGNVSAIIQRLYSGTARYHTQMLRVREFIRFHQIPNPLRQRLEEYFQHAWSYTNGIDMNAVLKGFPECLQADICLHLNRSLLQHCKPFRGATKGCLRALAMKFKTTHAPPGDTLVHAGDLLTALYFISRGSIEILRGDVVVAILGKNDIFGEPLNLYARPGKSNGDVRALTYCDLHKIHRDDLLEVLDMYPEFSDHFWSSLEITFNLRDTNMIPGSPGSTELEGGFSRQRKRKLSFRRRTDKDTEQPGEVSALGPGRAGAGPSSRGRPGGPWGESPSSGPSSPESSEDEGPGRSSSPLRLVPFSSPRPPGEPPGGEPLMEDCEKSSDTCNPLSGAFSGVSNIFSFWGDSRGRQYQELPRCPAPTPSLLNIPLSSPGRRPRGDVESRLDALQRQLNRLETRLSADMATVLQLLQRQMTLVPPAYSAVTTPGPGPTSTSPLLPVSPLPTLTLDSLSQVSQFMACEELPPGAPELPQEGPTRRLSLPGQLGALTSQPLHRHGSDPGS

Structure (SMILES)	hERG current change (%, negative = inhibition) at 1uM [%]
O=C1OC(Nc2ccc(Cl)cn2)c2ccccc21 (stereo not drawn)	2.2
COc1cccc(NC(=O)NCCCN2CCN(c3ccc(F)cc3)CC2)c1	-51
CCCn1c2c(c(=N)c3c1CCC3)CCCC2.I	6.36
C/C=C/c1ccc(OCCCNC)c(OC)c1.O=C(O)C(=O)O	-10.9
CC(C)c1ccc(OCC(O)CN2CCN(c3ccccn3)CC2)cc1.Cl (stereo not drawn)	-27.7
Cn1c(=O)[nH]c(=O)c2c1nc(SCCO)n2CCCc1ccccc1	5.4
CCOC(=O)N1CCN(Cc2nc(N)nc(Nc3ccc(OC)cc3)n2)CC1	-9.74
Cc1cc(C)cc(Nc2nc3c(S(=O)(=O)c4ccccc4)nnn3c3ccccc23)c1	11.3
COc1ccc2c(c1)C(NC(C)=O)C(=O)N2CCc1ccccc1 (stereo not drawn)	3.02
O=C(CCC1COc2ccccc2O1)NCC1COc2ccccc2O1 (stereo not drawn)	6.41
CCOC(=O)c1c(N2CCN(c3ccccc3)CC2)cc(C)nc1C.O=C([O-])C(=O)[O-]	-69
Cc1nc(N2CCN(S(=O)(=O)c3ccccc3)CC2)c2cc(-c3ccccc3)sc2n1	2.54
C[C@@H]1CN(Cc2nc(Cc3ccccc3F)no2)C[C@H](C)O1	8.68
CC1CN(S(=O)(=O)c2cccc(C(=O)NCC3COc4ccccc4O3)c2)CC(C)O1 (stereo not drawn)	0.895
CC[n+]1c(/C=C/C=C/c2ccc(N(C)C)cc2)sc2ccccc21.[O-][Cl+3]([O-])([O-])[O-]	-29
NC1=Nc2cccc3cccc1c23	12.8
O=C(O)/C=C\C(=O)O.O=[N+]([O-])c1ccc2nc(N3CCNCC3)ccc2c1	1.34
COc1ccc(C(=O)NC2CC3CCCC(C2)N3Cc2ccccc2)cc1 (stereo not drawn)	-15.7
CCOc1ccc(N=C2Sc3nc4ccc(C)cc4cc3CN2CCOC)cc1	16.5
[O-][Cl+3]([O-])([O-])[O-].c1ccc(-c2[nH]c(-c3ccccc3)[n+](CC3CO3)c2-c2ccccc2)cc1 (stereo not drawn)	-2.8
Cc1cc(C[n+]2ccsc2N)c2ncccc2c1.[Br-]	-20.1
COC(=O)c1cc2sccc2n1CC(=O)Nc1ccc(OC)c(OC)c1OC	9.49
c1ccc(OCc2nn3c(-c4ccccn4)nnc3s2)cc1	12.2
CCOC(=O)CN(C(=O)c1snc(C(N)=O)c1N)C(C(=O)NCCC(C)C)c1ccc(F)cc1 (stereo not drawn)	7.34
COc1ccc(CN2CCN(CCc3ccccc3)C(CCO)C2)c(O)c1 (stereo not drawn)	-26.9
OCCC1CN(Cc2ccc(F)cc2)CCN1CCCc1ccccc1 (stereo not drawn)	-55
CC(N=C1NS(=O)(=O)c2ccccc21)C(=O)OCC(=O)N(C)C1CCS(=O)(=O)C1 (stereo not drawn)	-1.85

Structure (SMILES)	hERG current change (%, negative = inhibition) at 1uM [%]
COc1ccc(COC(=O)c2ccc(C)c(S(=O)(=O)N3CCOCC3)c2)cc1F	16
S=c1[nH]cnc2scc(-c3ccc(Cl)cc3)c12	10.5
O=C1CCN(CCc2ccccc2)CCN1[C@H](COc1ccccc1)c1ccccc1	-82.8
COc1ccc(OCC(O)CNC(=O)/C=C/c2cccc([N+](=O)[O-])c2)cc1 (stereo not drawn)	14.8
CC(O)[C@H]1CNCCN1CCc1cccc2ccccc12 (stereo partly drawn)	5.81
COc1cccc(-c2nc(OC(C)C)c3ccccc3n2)c1	7.09
CCOC(=O)C1(CCOc2ccccc2)CCN(Cc2ccccc2O)CC1	-8.86
O=C1C2CCCCN2C(=O)N1CCCCN1CCN(c2ccc([N+](=O)[O-])cc2)CC1 (stereo not drawn)	-80.7
COc1ccc(C(=O)C2CCCN(Cc3ccsc3)C2)cc1OC (stereo not drawn)	-38.5
O=C(Nc1cccc(F)c1)Nc1ccccn1	16
Br.CC(C)Cc1ccc(C2=CSC3=NCCN23)cc1	-60.9
Brc1cc2c(cc1Br)OCCOCCOCCOCCO2	-38.2
c1ccc(CCC2CCCCN2Cc2cn[nH]c2-c2cc3ccccc3o2)nc1 (stereo not drawn)	-67
Cc1cccc(C)c1NC(=O)CCCSc1nnc(N)s1	8.09
O=C(N/C(=C\c1ccccc1)C(=O)N1CCOCC1)c1cccc(Br)c1	18.8
Cl.O=C(NCCCn1ccnc1)c1cc(Cl)cc(Cl)c1	4.65
COc1cccc(OC)c1C(=O)Nc1ccncc1	17.4
COC(=O)c1ccc(NC(=O)CN2CCN(S(=O)(=O)c3cc(Cl)ccc3OC)CC2)cc1	10.2
CC1CCc2nc3ccccc3c(C(=O)OCC(=O)NC3CCS(=O)(=O)C3)c2C1 (stereo not drawn)	13
COc1cc(C(=S)N2CCOCC2)cc(OC)c1OC(=O)c1ccc([N+](=O)[O-])cc1[N+](=O)[O-]	5.28
CCOC(=O)C1(CCCc2ccccc2)CCN(Cc2cn(CC)nc2C)CC1	-59.8
COc1ccc(-n2c(SCC(=O)Nc3nccs3)nnc2-c2ccoc2C)cc1	-79.4
COC(=O)[C@H]1C[C@H]1[C@@H](NC(=O)c1cccnc1)c1ccccc1	11.4
COc1cc(C(=O)N2CCN(C(=O)COc3ccc4ccccc4c3)CC2)cc(OC)c1OC	-54
Cn1c(CCN2CCCCC2)nc2cc(NC(=O)COc3ccc(Cl)cc3)ccc21	-89.6
COc1ccc(CC(=O)Nc2ccc(OC(C)=O)cc2C(=O)O)cc1	-3.47
CC(C)OCCCNC(=O)c1c(N)n(CC2CCCO2)c2nc3ccccc3nc12 (stereo not drawn)	6.34
